# Assay results: the antibiotic and cytotoxicity screens of Wong et al. (2023)
# About 1,500 (3.8%) of roughly 39,000 compounds were called active. The sample holds actives, similar compounds and a random draw of the others, so the mix is not that of the screen.
# Tested on: HSkMC (human skeletal muscle cells)
# Experiment: cytotoxicity call (relative viability < 0.9)
# Conditions: 10 µM
row,SMILES,cytotoxicity call
1,CC12CC(=O)C3C(CCC4=CC(=O)CCC43C)C1CCC2=O (stereo unspecified),inactive
2,CC(=O)OC1C(=O)C2(C)C(O)CC3OCC3(OC(C)=O)C2C(OC(=O)c2ccccc2)C2(O)CC(O)C(C)=C1C2(C)C (stereo unspecified),inactive
3,COc1cc(C2c3cc4c(cc3C(O)C3COC(=O)C23)OCO4)cc(OC)c1OC (stereo unspecified),inactive
4,Cc1scc(CCN)c1C,inactive
5,CC(C)=CCCC1(C)C=Cc2c(O)c3c(c(CC=C(C)C)c2O1)OC12C(=CC4CC1C(C)(C)OC2(CC=C(C)C(=O)O)C4=O)C3=O (stereo unspecified),active
6,S=C=Nc1cccc(C2(N3CCCCC3)CCCCC2)c1,inactive
7,O=c1[nH]c(=O)n(Cl)c(=O)n1Cl,inactive
8,CC(=O)N[C@@H]1[C@H](O[C@@H]2O[C@H](C[C@@H](O)[C@H]3O[C@@H](n4ccc(=O)[nH]c4=O)[C@H](O)[C@@H]3O)[C@H](O)[C@H](O)[C@H]2NC(=O)/C=C/CCCCCCCCC(C)C)O[C@@H](CO)[C@H](O)[C@H]1O,inactive
9,C[C@]12C(=O)OC(=O)[C@]1(C)[C@H]1CC[C@H]2O1,active
10,CI.O=C(COc1ccc(Cl)cc1Cl)OC[C@H]1CCCN2CCCC[C@@H]12,inactive
11,N[C@@H](Cc1ccc(O)cc1)C(=O)NCC(=O)NCC(=O)O,inactive
12,NCCN1CCN(c2ccc(F)cc2)CC1,inactive
13,[N-]=[N+]=NCC(=O)N1CCOCC1,inactive
14,CC1OC(OC2CCC3(C=O)C4CCC5(C)C(C6=CC(=O)OC6)CCC5(O)C4CCC3(O)C2)C(O)C(O)C1O (stereo unspecified),active
15,C=C(C)C1Cc2c(ccc3c2OC2COc4cc(OC)c(OC)cc4C2C3=O)O1 (stereo unspecified),inactive
16,Cc1nnc(N2CCC[C@]3(CNCCO3)C2)o1,inactive
17,Cc1nc([N+](=O)[O-])c(N2CCNCC2)[nH]1,inactive
18,CC1=C2C(=COC(C)C2C)C(O)=C(C(=O)O)C1=O (stereo unspecified),inactive
19,N=C(N)N/N=C/c1ccc2c(c1)OCO2,inactive
20,CC(C)=CCC[C@]1(C)C=Cc2c(O)c3c(c(CC=C(C)C)c2O1)O[C@]12[C@H](C[C@@H]4C[C@H]1C(C)(C)O[C@]2(C/C=C(/C)C(=O)O)[C@@H]4O)C3=O,inactive
21,COc1ccc(OC)c(C(O)C(C)N)c1.Cl (stereo unspecified),inactive
22,Br.COC(=O)C1=CCCN(C)C1,inactive
23,CCCCOC(=O)c1ccccc1C(=O)OCCCC,inactive
24,Cc1cccc(N2CCNCC2)n1,inactive
25,C[C@]12CC[C@](C)(O1)[C@H](C(=O)O)[C@@H]2C(=O)O,inactive
26,CCn1cnc2c(Nc3cccc(Cl)c3)nc(N[C@@H]3CCCC[C@@H]3N)nc21,active

row,SMILES,cytotoxicity call
1,C=C(C)[C@@H]1CCC(C)=C[C@H]1c1c(O)cc(CCCCC)cc1O,active
2,COc1cccc(N=[N+]=[N-])c1,inactive
3,C1COC2(CCNCC2)OC1,inactive
4,NC1(c2ccc(Cl)cc2)CC1,inactive
5,O=C(NN=Cc1ccc([N+](=O)[O-])o1)c1cc([N+](=O)[O-])cc([N+](=O)[O-])c1O,inactive
6,CO[C@H]1C[C@H](O[C@H]2CC[C@]3(C=O)[C@H]4CC[C@]5(C)[C@@H](C6=CC(=O)OC6)CC[C@]5(O)[C@@H]4CC[C@]3(O)C2)O[C@H](C)[C@H]1O,active
7,COc1ccn(C)c(=O)c1C#N,inactive
8,COCCCNC(=O)[C@@]1(Cc2ccccc2CN=[N+]=[N-])N=C(c2ccc(OCCCO)cc2)O[C@H]1c1ccccc1CN=[N+]=[N-],inactive
9,Nc1ccc2c(c1)CNCC2,inactive
10,CCC1(C2OC(C3OC(O)(CO)C(C)CC3C)CC2C)CCC(C2(C)CCC3(CC(O)C(C)C(C(C)C(OC)C(C)C(=O)[O-])O3)O2)O1.[Na+] (stereo unspecified),inactive
11,Cc1cccc(CN2C[C@H]3OCCN(C)[C@H]3C2)n1,inactive
12,Cc1ccc(C2(CN)CCCCC2)cc1,inactive
13,C[C@H]1O[C@H](n2cnc3c(N)ncnc32)C[C@@H]1O,inactive
14,CCCCCCCCCCCCCCCC[n+]1ccccc1,active
15,NCCc1ccc(S(N)(=O)=O)cc1,inactive
16,O=c1cccc2n1C[C@@H]1C[C@H]2CN(C[C@H](O)/C=N/n2cnnc2)C1,inactive
17,O=c1[nH]c2ccccc2n1C1CCN(CCCC(c2ccc(F)cc2)c2ccc(F)cc2)CC1,active
18,CC(=O)OC1CC(OC2C(O)CC(OC3C(O)CC(OC4CCC5(C)C(CCC6C5CC(O)C5(C)C(C7=CC(=O)OC7)CCC65O)C4)OC3C)OC2C)OC(C)C1OC1OC(CO)C(O)C(O)C1O (stereo unspecified),active
19,C[N+](C)(C)CCCCCCCCCC[N+](C)(C)C.[Br-].[Br-],inactive
20,CC(C)CCC[C@]1(C)C=Cc2c(O)c3c(c(CCC(C)C)c2O1)O[C@]12[C@H](C[C@@H]4C[C@H]1C(C)(C)O[C@]2(CC[C@@H](C)C(=O)O)[C@@H]4O)C3=O,inactive
21,C[C@@H]1CN([C@@H](C)CO)C(=O)c2c(c3ccccc3n2C)-c2ccccc2CO[C@@H]1CN(C)C(=O)Oc1ccccc1,inactive
22,CN1CCc2cc3c(cc2C1O)OCO3.Cl (stereo unspecified),inactive
23,NCCc1nccs1,inactive
24,COc1cccc2c1C(=O)c1c(O)c3c(c(O)c1C2=O)C[C@@](O)(C(=O)CO)C[C@@H]3O[C@H]1C[C@H](N2CCO[C@H](OC)C2)[C@H](O)[C@H](C)O1,active
25,N#C[C@]1(O)CN2CCC1CC2,inactive
